This is an account of results in PubChem BioAssay AID1362 (SRMLSC, 2008).

The nature of this assay: growth inhibition of WT strain, primary screen, mitochondrial fusion inhibitor project, WT and mutant strains, chemical genetic (AID 1362). Conditions: mitochondrial fusion phenotypic screen, at 10 µM.
[1] abbreviates: WT strain, growth inhibition, stronger effect = higher value.

Among all 190,000 compounds or so, about 4,000 (2.1%) were called active. Cut-off read from the data, not from the text of the source: active = inhibition above about 58%; inactive = the rest, inconclusive results apart; tested in S. cerevisiae. The list comes from a sample in which actives are over-represented; it also holds similar structures and randomly drawn compounds.

With `Cc1ccnc(N2CCC(C(=O)NC3CCCCCC3)CC2)n1`, the inhibition (usually the relative decrease from the control value, in per cent) reads like this: under setting [1], -13.5% (inactive); (mutant strain inhibition) -18.9%.

`O=C(COc1ccc(Cl)cc1[N+](=O)[O-])N1CCCCC1`: the inhibition is 1.62% (inactive) under setting [1] and -14.6% (mutant strain inhibition).

As for `Cc1ccc(NC2=C(Cl)C(=O)OC2OC(=O)c2ccccc2C)cc1` (centres undefined), the inhibition runs as follows: under setting [1], 72.2% (active); (mutant strain inhibition) 69%.

With `CCOC(=O)c1ccc(NC(=S)Nc2cc(C)cc(C)n2)cc1`, the inhibition is 12.9% (inactive) under setting [1] and 22.8% (mutant strain inhibition).

As for `Cc1ccc(C)c(NC(=S)NNC(=S)Nc2ccc(C(C)C)cc2)c1`, the inhibition reads like this: under setting [1], 71.3% (active); (mutant strain inhibition) 24.5%.

For the compound `Cc1ccc(NC(=O)OCc2cncs2)cc1`, the inhibition runs as follows: under setting [1], -3.01% (inactive); (mutant strain inhibition) 3.18%.

For the compound `CN(C)CCSc1nc(N)c2c3c(sc2n1)COC(C)(C)C3`, the inhibition is -20.9% (inactive) under setting [1] and -1.39% (mutant strain inhibition).

In the case of `CCCN(C(=O)CSc1nnnn1C)c1c(N)n(Cc2ccccc2)c(=O)[nH]c1=O`, the inhibition by setting is: under setting [1], -4.08% (inactive); (mutant strain inhibition) -15.2%.

Turning to `Cc1cc(=O)oc(C)c1C(=O)NCCN(C)Cc1ccccc1`, the inhibition reads like this: under setting [1], -0.58% (inactive); (mutant strain inhibition) 11.8%.

Turning to `CC(Oc1ccc2ccccc2c1)C(=O)NNC(=S)NC(=O)c1ccco1` (centres undefined), the inhibition under setting [1] is 86.5% (active) and the inhibition (mutant strain inhibition) was found to be 80.5%.

In the case of `CS(=O)(=O)n1nc(-c2ccco2)nc1N`, the inhibition runs as follows: under setting [1], -0.21% (inactive); (mutant strain inhibition) -16.1%.

For `CC(C)CCn1c(CN(C)Cc2ccccc2)nc2c1c(=O)n(C)c(=O)n2C`, the inhibition is 1.88% (inactive) under setting [1] and 1.47% (mutant strain inhibition).

Regarding `C=CCn1c(N)c(S(=O)(=O)c2cccs2)c2nc3ccccc3nc21`, the inhibition reads like this: under setting [1], -1.23% (inactive); (mutant strain inhibition) 0.9%.

As for `Cc1ccc(NC(=S)N(CCCN2CCC(C)CC2)Cc2ccco2)cc1`, the inhibition under setting [1] was 2.89% (inactive) and the inhibition (mutant strain inhibition) is 13.6%.

As for `O=C(/C=C/c1ccccc1)N/C(=C/c1ccccc1)C(=O)Nc1ccccc1O`, the inhibition reads like this: under setting [1], -8.09% (inactive); (mutant strain inhibition) -0.03%.

For `O=c1c2ccccc2c(-c2ccccc2)nn1Cc1ccccc1`, the inhibition by setting is: under setting [1], -8.61% (inactive); (mutant strain inhibition) -0.27%.

In the case of `Cc1ccc(-c2csc(NNC(=O)c3ccccc3)n2)cc1`, the inhibition reads like this: under setting [1], 9.24% (inactive); (mutant strain inhibition) 14%.

Turning to `O=C(CN1CCN(c2ccc(Cl)cc2)CC1)NCc1cccs1`, the inhibition is, setting by setting: under setting [1], 14.4% (inactive); (mutant strain inhibition) -1.49%.

Regarding `CN1C(=O)C(CC(=O)Nc2ccccc2)S/C1=N/c1nccs1` (centres undefined), the inhibition is, setting by setting: under setting [1], -7.94% (inactive); (mutant strain inhibition) 3.24%.

In the case of `Cc1ccc2nc(C)cc(N/N=C/c3ccc(F)cc3)c2c1`, the inhibition under setting [1] is 6.16% (inactive) and the inhibition (mutant strain inhibition) came out at 21%.

On to `Cc1nnc(SCc2cccc(Cl)c2)n(N)c1=O`, for which the inhibition is, setting by setting: under setting [1], -3.17% (inactive); (mutant strain inhibition) -5.61%.

On to `Cc1nnnn1/C(=C\c1ccccc1)C(=O)OCC(=O)N1CC2(C)CC1CC(C)(C)C2` (centres undefined), for which the inhibition reads like this: under setting [1], 60.3% (active); (mutant strain inhibition) 11.4%.

Turning to `O=C(O)CCC(=O)N(Cc1ccco1)c1nc(-c2ccccc2)cs1`, the inhibition by setting is: under setting [1], -21.3% (inactive); (mutant strain inhibition) 4.1%.

For `CCN1CCN(c2ccc(NC(=O)c3cnccn3)cc2)CC1`, the inhibition is 4.84% (inactive) under setting [1] and 4.5% (mutant strain inhibition).

`Cc1cccc(NC(=S)NCc2ccc3[nH]c4c(c3c2)CCCC4)c1`: the inhibition was 75.3% (active) under setting [1] and 51.7% (mutant strain inhibition).

As for `O=C(C1CC1)N1CCN=C1SCc1ccc(Cl)cc1`, the inhibition is 22.2% (inactive) under setting [1] and 20.3% (mutant strain inhibition).

In the case of `O=C1COc2ccc(NC(=O)N3CCN(c4ccc(F)cc4)CC3)cc2N1`, the inhibition was 74.7% (active) under setting [1] and 0.98% (mutant strain inhibition).

As for `COc1ccc(Cl)cc1NC(=O)C(C)N1CCc2ccccc21` (centres undefined), the inhibition under setting [1] was 54% (inactive) and the inhibition (mutant strain inhibition) turned out to be 18.4%.

`COC(=O)c1ccc(C2C3=C(Nc4nnnn42)c2ccccc2OC3)cc1` (centres undefined): the inhibition runs as follows: under setting [1], 98.5% (active); (mutant strain inhibition) -8.54%.

Regarding `CCCCc1cc2c(s1)CCCC/C2=N/O`, the inhibition under setting [1] is 63.2% (active) and the inhibition (mutant strain inhibition) is 6.26%.

For `CSc1ccc(/C=N/N2CCN(Cc3ccccc3Cl)CC2)cc1`, the inhibition is 43.5% (inactive) under setting [1] and 23.8% (mutant strain inhibition).

On to `CN(C)CCOc1ccc(Cl)cc1C(C)(C)C`, for which the inhibition reads like this: under setting [1], 27.8% (inactive); (mutant strain inhibition) 4.52%.

For `Cc1ccc(NC(=O)N2CCC(c3nc4c(nnn4Cc4c(F)cccc4Cl)c(=O)[nH]3)CC2)cc1`, the inhibition under setting [1] is -0.04% (inactive) and the inhibition (mutant strain inhibition) was 3.09%.

As for `NC(=O)c1ccccc1N(Cc1ccccc1)S(=O)(=O)c1ccccc1`, the inhibition under setting [1] was -1.27% (inactive) and the inhibition (mutant strain inhibition) is 17.1%.

Turning to `CCOC(=O)Cc1csc(SCC(=O)NC(C)C23CC4CC(CC(C4)C2)C3)n1` (centres undefined), the inhibition under setting [1] is 59.2% (active) and the inhibition (mutant strain inhibition) amounted to 26.1%.

Consider `Cc1noc(COc2ccccc2OCC(O)CNC(C)(C)C)n1` (centres undefined), for which the inhibition reads like this: under setting [1], -1.99% (inactive); (mutant strain inhibition) -4.87%.

On to `CCCCCC(=O)Nc1ccc(-c2cn3cccnc3n2)cc1`, for which the inhibition reads like this: under setting [1], 10.4% (inactive); (mutant strain inhibition) 10.5%.

Take `Cc1nn(-c2ccccc2)c(Cl)c1C(=O)Nc1ccccc1`: the inhibition is 24.7% (inactive) under setting [1] and -5.62% (mutant strain inhibition).

For the compound `O=C(/C=C/c1ccc(F)cc1)NCCNC(=O)/C=C/c1ccc(F)cc1`, the inhibition was 8.8% (inactive) under setting [1] and -17% (mutant strain inhibition).

Take `O=C(c1ccccc1)c1ccc2nc(N3CCCCC3)c3nncn3c2c1`: the inhibition is 60.2% (active) under setting [1] and 50.8% (mutant strain inhibition).

With `O=C(O)CC/C(=N\NC(=O)c1ccc(F)cc1)c1ccc(Br)cc1`, the inhibition is, setting by setting: under setting [1], -0.54% (inactive); (mutant strain inhibition) 7.09%.

For `Cc1ccc(CNC(=O)CN2CCN(Cc3ccc(Cl)cc3)C2=O)cc1`, the inhibition is, setting by setting: under setting [1], 4.82% (inactive); (mutant strain inhibition) -0.06%.

With `COc1cc(CNc2ncn[nH]2)ccc1OCc1ccccc1C`, the inhibition by setting is: under setting [1], -10% (inactive); (mutant strain inhibition) 6.17%.

As to `Cc1ccccc1CN1C[C@@H]2C[C@@H](c3ccc4nsnc4c3)N3CCC[C@@]23C1=O`, the inhibition is 7.94% (inactive) under setting [1] and 5.04% (mutant strain inhibition).

For `O=C(CCCNS(=O)(=O)c1cccc2nsnc12)NCCN1CCN(c2ccccc2F)CC1`, the inhibition runs as follows: under setting [1], -5.33% (inactive); (mutant strain inhibition) 6.35%.

Regarding `Cc1ccccc1CSc1nnc(-c2ccccc2)c(=O)[nH]1`, the inhibition under setting [1] was 12.9% (inactive) and the inhibition (mutant strain inhibition) came to -13.6%.

With `COc1ccccc1CC(=O)Nc1ccc([N+](=O)[O-])cc1OC`, the inhibition is -6.53% (inactive) under setting [1] and -1.24% (mutant strain inhibition).

With `Oc1cccc(C2c3[nH]c4ccccc4c3CCN2Cc2cnn(-c3ccccc3)c2)c1` (centres undefined), the inhibition reads like this: under setting [1], 59.9% (active); (mutant strain inhibition) -4%.

On to `CC(C)CC(COCc1ccc(Cl)cc1)N1CCN(C(=O)c2ccc(C(F)(F)F)cc2)CCC1=O` (centres undefined), for which the inhibition under setting [1] is 35.7% (inactive) and the inhibition (mutant strain inhibition) is 0.99%.

In the case of `Cc1cc(C)cc(NC(=S)NCc2ccc(F)cc2)c1`, the inhibition under setting [1] was 42.3% (inactive) and the inhibition (mutant strain inhibition) is 3.44%.

For the compound `O=C(CC(O)(C(F)(F)F)C(F)(F)F)Nc1ccc(Cl)c(Cl)c1`, the inhibition was 84.6% (inactive) under setting [1] and 85.2% (mutant strain inhibition).

As for `Cc1ccc(S(=O)(=O)N(C)C)cc1NC(=O)COC(=O)C1COc2ccccc2O1` (centres undefined), the inhibition runs as follows: under setting [1], -0.23% (inactive); (mutant strain inhibition) -14.6%.
